SMILES strings stand for the structures. About 1,100 (0.31%) of roughly 360,000 compounds were called active. The sample holds actives, similar compounds and a random draw of the others, so the mix is not that of the screen. Values without a mark were called inactive. Cut-off read from the data, not from the text of the source: active = activity change below about -80%; inconclusive = mostly about -51% to -80%; inactive = weaker than that.

Activity change data for 51 compounds are collected here from PubChem BioAssay AID651550 (National Center for Advancing Translational Sciences (NCATS), 2012).
% is set by controls: 0 for no effect and ±100 for the full control effect.

The assay addresses RAC-alpha serine/threonine-protein kinase (Homo sapiens) (UniProt P31749). Nature of the assay: HTS Assay for Inhibitors of Akt Phophorylation: Primary Screen. The following applies: Neuro2A IGF-stimulated pAkt S473 HTRF, 20 min; at 50 µM, hits give low values. The source says: The serine/threonine protein kinase Akt (protein kinase B) regulates various cellular processes, including cell survival, growth, proliferation, migration and differentiation. It has been well established that Akt is activated through two essential steps involving membrane translocation and phosphorylation. Cytosolic Akt is recruited to the plasma membrane via the interaction between the PH domain and membrane PIP3 produced by phosphoinositide-3 kinase (PI3K) upon growth factor receptor stimulation. The membrane-Akt interaction results in conformational changes of Akt, enabling its activation through phosphorylation at T308 in the kinase domain and at S473 in the C-terminal hydrophobic motif by PDK1 and mTOR-rictor complex (mTORC2), respectively. […] These findings indicate that S473 phosphorylation, as an important modulator of Akt activation, may be a valuable drug target for cell growth, survival, proliferation and differentiation. These inhibitors also may have significant therapeutic potential with fewer side effects, especially for the conditions involving hyperactive Akt signaling, such as cancer and Alzheimer's disease.
To this end, a miniaturized assay was developed to be screened against the Molecular Libraries Small Molecule Repository (MLSMR).
NIH Chemical Genomics Center [NCGC]
NIH Molecular Libraries Probe Centers Network [MLPCN]
Assay Submitter (PI): Hee-Yong Kim, National Institute on Alcohol Abuse and Alcoholism
3 uL of Neuro2A cell suspension in DMEM containing 0.5% FBS and […] antibiotics mix was plated in a white solid bottom tissue culture-treated 1536-well plate (Greiner Bio-One, Monroe, NC) at 4,500 cells per well and incubated overnight at 37 deg C. 23 nL/well of compound solutions in DMSO was added with Pintool transfer (Kalypsis, San Diego, CA) at single […] final concentration. Then, the cells were stimulated with 1.5 uL of IGF (6 nM final concentration) and incubated at 37 deg C for 20 min. The reaction was terminated by the addition of 1.5 uL blocking reagent mixed with lysis buffer (1:25 correspondingly) provided with HTRF(R) Phospho Akt (Ser473) kit (Cisbio US, Bedford, MA), with following incubation for 50 min at ambient temperature. The detection HTRF conjugates from the kit were prepared according to the protocol, pre-mixed 1:1 prior to dispensing, and 2 uL/well was added with BioRAPTR FRD dispenser (Beckman Coulter). The assay plates were incubated for 24 hours at ambient temperature, and the HTRF fluorescence was measured using Envision plate reader (PerkinElmer) with excitation at 330nm, emission at 615nm (Eu(3)-Cryptate donor signal) and 665nm (d2 acceptor signal). The ratio of […] was calculated for each well.
(TR-FRET usually uses a lanthanide donor and a delayed reading to cut background.)
For the compound `COc1nc(OC)nc(N(C)CCO)n1`, the activity change was -113% (active).
With `O=C(N[C@H]1CC[C@H](CC(=O)N2CCCCC2)O[C@@H]1CO)c1cccc(F)c1` the entry was “inactive”.
With `CCOC(=O)c1c(NC(=O)CCCN2CCOCC2)sc2c1CC(C)(C)OC2` the entry was “inactive”; with `NC(=NC(=O)c1ccccc1)C1=C(O)CCC1=O`, -110% (active).
As for `CC(C)OC(=O)CC(=O)CC(O)c1cccc([N+](=O)[O-])c1` (stereo unspecified), the activity change result is “inactive”.
With `CCc1c(-c2ccc(F)cc2)ncn1Cc1cccc(-c2ccccc2)c1` the entry was “inactive”.
With `Cc1noc(C)c1S(=O)(=O)N(CC(=O)NCc1ccc(Cl)cc1)c1ccc2c(c1)OCO2` the entry was “inactive”.
Regarding `N#Cc1c(N)nc2c3c(sc(=N)c2c1N)NC(=O)CC3c1ccccc1Cl` (stereo unspecified), the activity change was -87.7% (active).
With `CN(c1cccc(NC(=O)c2ccc(CN3CCc4ccccc4C3)cc2)c1)S(C)(=O)=O` the entry was “inactive”; with `CCOCCn1c(-c2ccccc2)nc2ccccc21`, “inactive”.
With `Cn1c(=O)c2c(-c3cccc(Br)c3)c(C#N)c(N)nc2n(C)c1=O` the entry was “inactive”; with `O=C(Nc1ncc2c(n1)CC(c1ccco1)CC2=O)c1ccc(Cl)cc1` (stereo unspecified), “inactive”.
With `C=CCNc1nnc(C)c2ccccc12` the figure was -110% (active).
Take `O=C(COC(=O)CCC(=O)c1cccs1)NCc1ccco1`: the activity change was -115% (active).
With `S=C(NCCC1=CCCCC1)Nc1ccccc1` the figure was -117% (active).
With `Cc1ccc(C(=O)NC2CCN(C(=O)Nc3ccc(F)cc3)CC2)cc1` the entry was “inactive”; with `Cc1ccc(C(=O)Nc2c(-c3ccccc3)[nH][nH]c2=O)cc1`, “inactive”.
With `CCOC(=O)[C@]12CCCC=C1N(CCC1=CCCCC1)C(=O)[C@H](CC(=O)N1CCOCC1)C2` the entry was “inactive”; with `COC(=O)[C@@]12C[C@@H](CC(=O)N3CCC(c4ccccc4)CC3)C(=O)N(Cc3ccccc3)C1=CCC(C)(C)C2`, “inactive”.
Consider `Cc1c(Br)c([N+](=O)[O-])nn1C(C)C(=O)Nc1nccs1` (stereo unspecified), for which the activity change was -109% (active).
With `Cc1ccc(N(Cc2ccccc2O)C(=O)c2ccccc2F)cc1` the entry was “inactive”; with `CN(C)c1ccc(Nc2c3c4c(cccc4n(C)c2=O)C(=O)c2ccccc2-3)cc1`, “inactive”.
With `COc1ccc(C(O)C(O)(C(=O)OC(C)C)c2ccc(C)cc2)cc1` (stereo unspecified) the entry was “inactive”.
`C=Cc1ccc(C(=O)N2CCCC(CCC(=O)N3CCN(c4ccccn4)CC3)C2)cc1` (stereo unspecified): the activity change entry is “inactive”.
`CC(C)N1C(=O)c2ccccc2NC(=O)C1C(=O)NCc1cccs1` (stereo unspecified): the activity change result is “inactive”.
With `COc1cc(OC)c(NS(=O)(=O)c2cn(C)cn2)cc1Cl` the entry was “inactive”; with `O=C(NC1CCCCC1)C(c1cc2ccccc2o1)n1c(=O)c(-c2ccco2)nc2ccccc21` (stereo unspecified), “inactive”; with `Cc1ccc(S(=O)(=O)N2[C@@H](Cc3ccccc3)CO[C@H]2CC(=O)OCc2ccccc2)cc1`, “inactive”.
With `COCCN1C(=O)C(=O)/C(=C(/O)c2ccc(S(=O)(=O)N3CCOCC3)cc2)C1c1ccc(O)c(OC)c1` (stereo unspecified) the entry was “inactive”.
Take `CCOC(=O)NN1C(=O)c2ccccc2NC1c1ccccc1O` (stereo unspecified): the activity change result was “inactive”.
With `CCc1ccc2c(c1)cc(CN(C(=S)Nc1ccccc1Cl)C1CC1)c1nnnn12` the figure was -83.6% (active); with `c1ccc(COc2nsnc2N2CCOCC2)cc1`, “inactive”.
Take `Cc1ccc2c(c1)N(C(=O)CCC(=O)N1CCc3ccccc3C1)CCO2`: the activity change is -105% (active).
As for `COCCn1c(-c2ccc(OC)c(OC)c2)nc2ccccc21`, the activity change was -119% (active).
With `CC(C)(C)n1nc2c(c1NC(=O)c1ccc(S(=O)(=O)N3CCCC3)cc1)CS(=O)C2` (stereo unspecified) the entry was “inactive”.
For the compound `Cc1ccc(S(=O)(=O)N2C[C@H]3n4c(=O)ccc(=O)n4C[C@H](OC(=O)NC4CCCC4)[C@@]3(O)C2)cc1`, the activity change result is “inactive”.
Consider `NS(=O)(=O)c1ccc(NC(=S)NC(=O)c2cccnc2)cc1`, for which the activity change entry is “inactive”.
With `CCOC(=O)[C@]12CCCC=C1N(CCC1=CCCCC1)C(=O)[C@H](CC(=O)N1CCSCC1)C2` the entry was “inactive”.
With `CCc1nc2sc3c(Cl)ncnc3c2c2c1CCCC2` the entry was “inactive”.
Regarding `Cc1cccc(C)c1NC(=O)C(c1cccc(F)c1)N1CCN(C)CC1` (stereo unspecified), the activity change entry was “inactive”.
With `CC(C)CN1C(=O)CN(S(C)(=O)=O)CC1(C)C(=O)NCc1ccccc1` (stereo unspecified) the entry was “inactive”; with `FC(F)(F)c1cnc(Oc2ccccc2-c2nnc(-c3ccc(Cl)cc3)o2)c(Cl)c1`, -102% (active); with `NC(=O)c1c(NC(=O)CSc2nnc(-c3ccco3)n2N)sc2c1CCCC2`, “inactive”.
With `CC(C)(C)n1nnnc1C(c1ccc2ncccc2c1)N1CCSCC1` (stereo unspecified) the entry was “inactive”.
Take `Cc1ccc(OCc2nc(C#N)c(N3CCCC3)o2)cc1`: the activity change is -113% (active).
For `CCN1C(=O)/C(=C\N2CCOCC2)SC1=S`, the activity change result is “inactive”.
For `CC(NCCO)C(=O)C12CC3CC(CC(C3)C1)C2` (stereo unspecified), the activity change result is “inactive”.
With `CSc1ccccc1-c1nnc(-c2ccc(Cl)cc2)o1` the figure was -0.409%.
For the compound `Cc1ccc2[nH]c(=O)c(COC(=O)c3ccccn3)cc2c1`, the activity change was -7.82%.
With `C=CCNc1nnc(SCC(=O)N2CCCCC2)c2ccccc12` the figure was 4.07%; with `O=c1[nH]n2c(=O)c3c([nH]c2c1N=Nc1ccccc1)CCC3`, “inactive”.
